Our source for the AC50 and outcome values is PubChem BioAssay (EPA / NIEHS).

One test deals with SERPINA7 (gene 6906). The test is described as follows: CCTE_GLTED_hTBG: CCTE's human Thyroxine-binding Globulin (TBG) Inhibition Assay, Great Lakes Toxicology and Ecology Division (GLTED) Lab (AID 2284343).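 Note: active chemicals lower fluorescence versus DMSO baseline by displacing probe.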 The essentials:
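Cell-free binding assay in which human TBG is incubated with test chemical for 2 hours and displacement of the fluorescent probe ANSA is read at 380 nm excitation/475 nm emission. Activity is fitted against DMSO as the negative control.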

The nature of test [1]: CCTE_Deisenroth_5AR_NBTE_donor: CCTE's 5alpha-reductase NanoBRET Target Engagement Assay […], Deisenroth Lab (AID 2284319; active = hit-call score of the fitted dose curve at least 0.9, where 1 is the maximum; inactive = score below 0.9). Particulars: actives raise or lower the signal. In outline:
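HEK293T cells transiently expressing SRD5A2-NanoLuc, exposed 5 h to chemicals (8 points, 10 nM - 29.9 uM), with testosterone tracer for the final 2 h. Donor luminescence at 460 nm read after Nano-Glo substrate plus extracellular NanoLuc inhibitor; bidirectional fit versus DMSO.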

The nature of test [2]: CCTE_Deisenroth_5AR_NBTE_acceptor: CCTE's 5alpha-reductase NanoBRET Target Engagement Assay - Autofluorescence Screen, Deisenroth Lab (AID 2284321; active = hit-call score of the fitted dose curve at least 0.9, where 1 is the maximum; inactive = score below 0.9;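 note: compound fluorescence in the acceptor channel under 460 nm excitation flags autofluorescence artifacts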). Particulars: actives raise or lower the signal. The essentials:
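Using three independent plate-reader runs, nominal 100 uM chemicals were checked for intrinsic fluorescence (ex 460 nm). DMSO defined the baseline for bidirectional fitting.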

A further test deals with SRD5A2 (gene 6716). The test is described as follows: CCTE_Deisenroth_5AR_NBTE_ratio: CCTE's 5alpha-reductase NanoBRET Target Engagement Assay - Ratio, Deisenroth Lab (AID 2284322; active = hit-call score of the fitted dose curve at least 0.9, where 1 is the maximum; inactive = score below 0.9). Particulars: actives raise or lower the signal. In outline: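 Reverse-transfect HEK293T with pNLF1-C-SRD5A2, express 20 h. Pre-incubate cells with chemical 3 h (8-point series, 10 nM - 29.9 uM, duplicate). Add testosterone tracer, 2 h more. Add substrate/inhibitor, read donor and acceptor emission.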
On the technique in general: In BRET a luciferase serves as donor, and the signal depends on an acceptor being close.

Test [3] is described as follows: VALA_MIGHUV1_ScratchOnly_WoundArea: VALA Sciences human Umbilical Vein Endothelial Cell Migration (MIGHUV) Assay, Area of Scratch Wound Inhibited Recovery (AID 2284336). The essentials:
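HUVEC monolayers (9000 cells/well) were scratched after 24 h, dosed within 30 min (six concentrations, triplicate, 0.1% DMSO), allowed 24 h recovery, then fixed. Hoechst-stained nuclei in the wound imaged; cytochalasin D as reference.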

Test [4] is described as follows: CCTE_Mundy_HCI_iCellGluta_NOG_NeuriteLength: CCTE's Neurite Outgrowth Assay in iCellGluta cells for Neurite Length, Mundy Lab (AID 2284318). The essentials:
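Automated high-content imaging of betaIII-tubulin (Alexa Fluor-488) and Hoechst-stained cells gave neurite length, normalized to the DMSO baseline.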

Test [5] in a line: CCTE_Mundy_HCI_iCellGluta_NOG_NeuronCount: CCTE's Neurite Outgrowth Assay in iCellGluta cells for Neuron Count, Mundy Lab (AID 2284340).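 Note: cells fixed about 48 h after compound addition.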 In outline: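 Neuron count read by automated high-content imaging of Hoechst 33342 and betaIII-tubulin/Alexa Fluor-488 labelling in human iPSC glutamatergic neurons. Activity fitted relative to DMSO.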
A short description of test [6]: CCTE_Mundy_HCI_iCellGluta_NOG_NeuriteCount: CCTE's Neurite Outgrowth Assay in iCellGluta cells for Neurite Count, Mundy Lab (AID 2284342).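 Note: chemical exposure about 48 hours starting 2 hours after plating.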
Test [7] is described as follows: TAMU_PeakParms_SingleDonor1434_Asystole: Texas A&M University (TAMU) 1.5-hr Human Induced Pluripotent Stem Cell (iPSC)-derived Cardiomyocytes Calcium (Ca+2) Flux Assay for Cardiotoxicity: Asystole (quiescence of beating) (AID 2284328). In outline:
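Average Ca2+-flux peak frequency (beats/s) was recorded in single-donor iPSC-derived cardiomyocytes after 90 min exposure (0.2–100 uM final, 0.5% DMSO). Asystole POD set as EC95 against DMSO, no preprocessing.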

The nature of test [8]: CCTE_Deisenroth_H295R-HTRF_384WELL_ESTRADIOL: CCTE's H295R-HTRF Assay Evaluation of Estradiol Concentration, Deisenroth Lab (AID 2284361; active = hit-call score of the fitted dose curve at least 0.9, where 1 is the maximum; inactive = score below 0.9). The note with it: actives raise or lower the signal. In outline: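 H295R cells exposed 48 h to chemicals at 0.001 - 100 uM final (nine points, triplicate); estradiol in conditioned medium measured by HTRF immunoassay, fitted bidirectionally versus DMSO. Viability by CellTiter-Glo on same plates.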
(In general: In TR-FRET formats the signal depends on donor and acceptor labels being close together.)

Test [9] is described as follows: CCTE_Deisenroth_H295R-HTRF_384WELL_TESTOSTERONE: CCTE's H295R-HTRF Assay Evaluation of Testosterone Concentration, Deisenroth Lab (AID 2284373; active = hit-call score of the fitted dose curve at least 0.9, where 1 is the maximum; inactive = score below 0.9). The note with it: actives raise or lower the signal. In outline:
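H295R cells were acclimated 24 h, then exposed 48 h to nine concentrations (0.001–100 uM final) in technical triplicate, n=5. Testosterone in conditioned medium was measured by HTRF (em 620/665 nm). Fitting was bidirectional versus DMSO; CellTiter-Glo viability ran on the same plates.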

Test [10] in a line: CCTE_Deisenroth_H295R-HTRF_384WELL_CTOX: Cytotoxicity Assessment in CCTE's H295R-HTRF Assay, Deisenroth Lab (AID 2284380). In outline: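 H295R adrenocortical carcinoma cells plated 24 h, then exposed 48 h to nine-point series 0.001–100 uM final, triplicate, n=5. ATP measured by CellTiter-Glo 2.0 luminescence on same plates after medium collection; loss versus DMSO.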
Test [11] is described as follows: IUF_NPC1_cytotoxicity_72hr: Cytotoxicity Assessment at 72 hours in the Leibniz Research Institute for Environmental Medicine (IUF) Neural Progenitor Cell Proliferation Assay (NPC1) (AID 2284332).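 Note: rising LDH signal means more cytotoxicity.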 The essentials:
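Single human fetal cortex neural progenitor spheres (GW 16-19, 0.25-0.35 mm) in EGF/FGF proliferation medium were exposed to compound for 72 h at 37C without renewal. Medium LDH release was read as resorufin fluorescence and fitted as gain-of-signal.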

Results filed as inconclusive are left out. Activity calls are given as the source filed them. Rule for the calls, unless noted: active = hit-call score of the fitted dose curve at least 0.9, where 1 is the maximum; inconclusive = response in the unintended direction; inactive = score below 0.9.

Usually AC50 stands for the concentration giving half of the maximal activity seen. As to `Nc1ccc([N+](=O)[O-])cc1`, the AC50 in the test with SERPINA7 (gene 6906) was 41.4 µM (active).

On to `Cc1cc(N=Nc2ccccc2C)ccc1N`, for which the AC50 in test [1] is 40.6 µM (active); in [2], 38.4 µM (active); with SRD5A2 (gene 6716), 50 µM (active); in the test with SERPINA7 (gene 6906), 4.38 µM (active).

Regarding `Clc1ccc(Cl)c(Cl)c1`, in test [3], the compound was called inactive.

Consider `CN(C)[C@@H]1C(=O)C(C(N)=O)=C(O)[C@@]2(O)C(=O)C3=C(O)c4c(O)cccc4[C@@](C)(O)[C@H]3C[C@@H]12`, for which the concentration at half-maximal activity (AC50) in test [4] was 23.3 µM (active). Moreover, the compound was called inactive in test [5] and in [6].

`COc1cc(C=O)cc2c1[C@H](COC(N)=O)[C@]1(OC(C)=O)ON2C[C@H]2[C@@H]1N2C(C)=O`: the outcome (in [1]; in [2]; in the test with SRD5A2 (gene 6716)) was inactive.

With `Nc1ccc(Oc2ccc(N)cc2)cc1`, the AC50 with SERPINA7 (gene 6906) is 25.3 µM (active).

`Clc1ccc(C(c2ccc(Cl)cc2)C(Cl)(Cl)Cl)cc1`: in test [7], the outcome was inactive.

`O=[N+]([O-])c1ccc(Oc2ccc(Cl)cc2Cl)cc1`: the half-maximal activity concentration (AC50) in the test on SERPINA7 (gene 6906) was 5.39 µM (active). The compound was classed as inactive in [8], in test [9] and in test [10].

For the compound `c1ccc(N=Nc2ccccc2)cc1`, the outcome in [7] was inactive. Also, the AC50 in the test with SERPINA7 (gene 6906) is 50 µM (active).

With `CC(C)COC(=O)c1ccccc1C(=O)OCC(C)C`, the compound was classed as inactive in [4], in [5] and in test [6]. Also, the AC50 in the test with SERPINA7 (gene 6906) was 16.1 µM (active).

`CCCCCOC(=O)c1ccccc1C(=O)OCCCCC`: the AC50 in the test on SERPINA7 (gene 6906) was 7.46 µM (active).

Consider `CS(=O)(=O)NC(=O)c1cc(Oc2ccc(C(F)(F)F)cc2Cl)ccc1[N+](=O)[O-]`, for which the concentration at half-maximal activity (AC50) with SERPINA7 (gene 6906) is 16.1 µM (active).

Regarding `COP(=S)(OC)SCN1C(=O)c2ccccc2C1=O`, the AC50 in test [4] was 92.2 µM (active); in test [5] it was 80.7 µM (active); in [6], 83.8 µM (active); with SERPINA7 (gene 6906), 37.5 µM (active). In addition, the outcome in [11] was inactive.

As to `CC(C)(C)C(O)(CCc1ccc(Cl)cc1)Cn1cncn1` (stereo unspecified), the result in [7], in test [11] and in [8] was inactive. The values for the half-maximal activity concentration (AC50) (in the test on SERPINA7 (gene 6906); in test [9]) were 26.9 µM (active) and 2 µM (active), respectively.
